Bioassay records from PubChem.
This is a sample that favours compounds with a hit; in the whole collection about 5.7% have one here.
L3MBTL1 inh: inhibitors of human L3MBTL1. Q9Y468. AlphaScreen L3MBTL1–H3K9me1 peptide binding. Potency, µM (highest dose often 57.1 µM), without a hit: at the top dose activity, negative = inhibition, actives largely listed as inhibitors. 0.66% of 230,000 active. AID 485360; also: potency is read from the fitted curve at half-maximal effect; % is scaled to controls: 0 for no effect and ±100 for the full control effect; nearly all actives have a fitted effect of over 60% in size
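L3MBTL1 (50 nM) pre-complexed 30 min with biotinylated H3(1-15)K9me1 peptide (75 nM), then compounds added for 30 min at room temperature; AlphaScreen streptavidin donor/nickel chelate acceptor beads (10 ug/mL final) read after 30 min dark incubation.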
BAZ2B block: blocks human BAZ2B; Q9UIF8; AlphaScreen BAZ2B-H3K14Ac peptide displacement; Potency, µM (top dose mostly 114 µM), for the others: at the top dose activity change, negative = inhibition, usual class: inhibitors; 4.4% of 360,000 active; AID 504333; also: potency is read from the fitted curve at half-maximal effect; % is scaled to controls: 0 for no effect and ±100 for the full control effect; nearly all actives have a fitted effect of over 60% in size
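BAZ2B (50 nM) with biotin-H3(5-23)K14Ac peptide (50 nM) in PBS pH 7.4, 0.01% Tween-20, preformed 30 min, then compound 30 min at room temperature; top concentration 110uM. AlphaScreen streptavidin donor/nickel chelate acceptor beads (10 ug/mL final), 20 min dark, signal read.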
PI5P4K alpha inh: blocks human PI5P4K alpha kinase activity; PI5P4Kalpha enzyme, ADP-Glo luminescence, 60 min; stronger effect = lower value; 1.2% of 330,000 active; AID 652105; max response, %; P48426; active = max response of -50% or lower; inconclusive = between -30% and -50%; inactive = -30% or higher; also: value at the top dose of about 77 µM; % is scaled to controls: 0 for no effect and ±100 for the full control effect
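Compounds were pin-transferred onto PI5P4Kalpha and substrate in HEPES pH 7.4 buffer with EGTA, CHAPS and 5% DMSO. ATP (5 microM final) started the reaction, which ran 60 minutes at room temperature before ADP-Glo detection.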
HP1b chromo inh: blocks HP1-beta chromodomain binding to methylated histone tails | P83916 | AlphaScreen HP1-beta / biotin-H3K9me3 peptide binding | Potency, µM (series often up to 114 µM), for inactives: top-dose activity change, negative = inhibition, hits mostly inhibitors | 0.56% of 390,000 active; also: potency is read from the fitted curve at half-maximal effect; nearly all actives have a fitted effect of over 70% in size
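Compound inhibition of the preformed complex between 50 nM HP1-beta and 50 nM biotinylated H3K9me3 peptide was read by AlphaScreen. Buffer was PBS pH 7.4 with 0.01% Tween-20. Incubations ran 30 min at room temperature, with 10 ug/mL donor/acceptor beads.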
JMJD2A Tudor inh: inhibitors of human JMJD2A Tudor domain. 4.4% of 390,000 active. AlphaScreen JMJD2A-Tudor / H3K4me3 peptide binding. Potency, µM (top dose mostly 114 µM), for the others: at the highest dose activity change, negative = inhibition, hits mostly inhibitors. O75164. AID 504339; also: potency is read from the fitted curve at half-maximal effect; % is scaled to controls: 0 for no effect and ±100 for the full control effect; nearly all actives have a fitted effect of over 50% in size
JMJD2E inh: blocks human JMJD2E demethylase activity. 1.6% of 230,000 active. Potency, µM (top dose mostly 57.1 µM), for the others: at the highest dose activity change, negative = inhibition, hits mostly inhibitors. AID 2147. B2RXH2. JMJD2E catalytic domain, FDH-coupled NADH fluorescence (FDH is formaldehyde dehydrogenase); active = well fitted inhibition curve with a large enough effect, not every such curve was filed as active; inconclusive = small, poorly fitted or top-dose-only effect, or another doubt; inactive = no such curve, though single readings can be large or run the other way;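 also: potency is read from the fitted curve at half-maximal effect; 0% = wells with enzyme and -100% = buffer wells without enzyme; nearly all actives have a fitted effect of over 50% in size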
Active calls of the source: *; ? = inconclusive; nt = no result shown; ! = not active in a repeat; [ ] = dose if it differs, or a comment. Unless noted, calls follow the shape of the dose curve; as a rule, active = well fitted inhibition curve with a large enough effect; inconclusive = small, poorly fitted or top-dose-only effect; inactive = no such curve, though single readings can be large or run the other way.

SMILES | L3MBTL1 inh | BAZ2B block | PI5P4K alpha inh | HP1b chromo inh | JMJD2A Tudor inh | JMJD2E inh
CCCCCCc1c(O)c2ccccc2[nH]c1=O | -7.4% | -3.2% | nt | 8.8% | -20.6% | ?
COc1ccc(-n2nc([N+](=O)[O-])c(=NCCC3=CCCCC3)n2O)cc1 | ? | 20µM* | -0.2 | 44.7µM* | 39.8µM* | -8.7%
Cc1cc(C(=O)OCC(=O)NC2CCS(=O)(=O)C2)c(C)n1-c1ccccc1 (configuration not stated) | nt | ? | 0.6 | -5.1% | -18.1%[57.1 µM] | 3.3%
C#CCOCCOCCOCCNc1nc(N2CCN(C(=O)C([C@@H](C)CC)n3cc(C(N)COC(=O)C(F)(F)F)nn3)CC2)nc(N2CCN(C(=O)[C@H](CCCCN)n3cc(C(N)[C@H](C)CC)nn3)CC2)n1 (some centres not stated) | nt | nt | 0.3 | 17.9% | 56.2µM* | nt
COc1ccc(C(C)n2c(C)c3c(C)nnc(C)c3c2C)cc1 (configuration not stated) | -6.2% | 89.1µM*! | nt | -14.4% | ? | ?
CCCCN1CCc2[nH]c(=S)[nH]c(=O)c2C1 | 41.0% | 16.3% | -0.3 | -12.0% | 25.1µM* | -5.5%
S=c1cnc2ccccc2[nH]1 | 2.5% | 56.2µM* | -61.2* | ? | 4.47µM* | 11.2µM*
Cc1[nH]c2ccccc2c1C(O)CN1CCN(c2cccc(C(F)(F)F)c2)CC1 (configuration not stated) | -6.2% | 39.8µM* | 17.3 | ? | 56.2µM* | ?
Cc1cc(C)cc(Cn2ncc3c4sc(C)cc4n(C)c3c2=O)c1 | nt | nt | nt | nt | -27.4% | nt
CCc1ccc(OCC(=O)N(Cc2ccc(C)o2)C2CCS(=O)(=O)C2)cc1 (configuration not stated) | nt | -29.4% | nt | 12.3% | 56.2µM* | nt
Cc1cc(C)c2nc(NNC(=O)c3ccc(S(=O)(=O)N4CCCCC4)cc3)sc2c1 | ? | ? | 0.4 | 9.1% | ? | ?
CC1Cc2cc(C(=O)O)ccc2O1 (configuration not stated) | 1.1% | nt | -8.3 | 23.2% | 4.0% | 1.8%
Cc1cc([N+](=O)[O-])c(NCCCCCCO)c([N+](=O)[O-])c1 | nt | nt | nt | -14.5% | ? | nt
O=C(CCS(=O)(=O)c1ccc(F)cc1)Nc1nc(-c2ccccn2)cs1 | nt | ? | 2.1 | 23.2% | 5.4% | nt
CNC(=S)N(CCc1c(C)[nH]c2ccc(OC)cc12)Cc1ccco1 | nt | ? | -2.5 | -5.6% | ? | nt
Cc1ccc(N2C(=O)CS(=O)(=O)C23C(=O)N(Cc2cccc(F)c2)c2ccccc23)cc1Cl (configuration not stated) | nt | -3.1% | nt | 23.9% | -18.1% | nt
S=c1[nH]nc(-c2ccccn2)n1/N=C/c1ccccc1 | ? | 11.2µM* | -1.9 | -2.8% | 2.82µM* | ?
COCCNCCCCSc1ccc(Cl)cc1 | 4.8% | 56.2µM* | 1.6 | -35.0% | 8.91µM* | ?
Cc1cccc(Cc2cnc(N3C(=N)SC(c4ccccc4)C3=O)s2)c1 (configuration not stated) | 8.5% | 0.3% | -55.2* | 25.5% | -24.1% | -15.0%
COc1cc2c(cc1OC)C(c1ccc(-c3ccc(Cl)c(Cl)c3)o1)=NCC2 | nt | ? | nt | ? | 17.8µM* | -15.4%
CCCCCn1c(=N)n(CC(O)COc2ccccc2OC)c2ccccc21 (configuration not stated) | 5.01µM* | -9.0% | 1.5 | 9.1% | -24.8% | -5.9%
Cc1[nH]nc2c1C(c1ccsc1)C(C#N)=C(N)O2 (configuration not stated) | nt | -3.9% | -59.7* | 17.5% | -14.7% | -11.1%
CCN(Cc1ccncc1)Cc1ccc(OC)c(OC)c1 | -0.7% | ? | 7.7 | ? | 25.1µM* | nt
CCOc1cc(C)c(C(C)C)cc1S(=O)(=O)n1ccnc1CC | nt | 1.3% | nt | 18.9% | -8.2% | nt
COc1ccc(NC(=O)Cn2nc(C(=O)O)c3ccccc3c2=O)cc1Cl | nt | 2.1% | -10.8 | -5.2% | ? | nt
SMILES | L3MBTL1 inh | BAZ2B block | PI5P4K alpha inh | HP1b chromo inh | JMJD2A Tudor inh | JMJD2E inh
CCOC(=O)c1ccc(NC(=O)N2CCN(c3ccccc3OC)CC2)cc1 | -8.9% | -27.8% | 0.8 | -6.2% | 79.4µM* | 8.9%
CN(C)c1ccc(/C=C2\SC(=O)N(CCc3nnc(N)s3)C2=O)cc1 | nt | -31.9% | ? | 19.5% | -7.0% | 0.6%
CCn1c(C)nc2cc(C(=O)N/N=C/c3cccc(OC)c3O)ccc21 | -27.6% | -16.3% | 0.0 | -5.6% | ? | -0.1%
COc1ccc(CCN(C)C/C=C/c2ccccc2)cc1OC | -0.1% | ? | 0.9 | ? | 28.2µM* | nt
Cc1ccc([N+](=O)[O-])cc1-c1[nH]c(-c2ccc(O)c(O)c2)nc1-c1ccccc1 | nt | 28.2µM* | nt | -43.0% | 39.8µM* | ?
CC(C)(C)c1ccc(NC(=O)c2ccccc2)c([N+](=O)[O-])c1 | nt | ? | 1.1 | ? | 50.1µM* | -8.0%
Cc1cc(=O)n2c(C(=O)Nc3ccc(Br)cc3)c(C(=O)Nc3ccccc3)sc2n1 | nt | 1.8% | nt | 6.2% | -9.0% | nt
CC(C)CN(C(=O)COC(=O)CSc1ccc([N+](=O)[O-])cc1)C1CCS(=O)(=O)C1 (configuration not stated) | 2.2% | -1.4% | -20.5 | -4.0% | -20.7% | nt
COc1cccc(C(c2sc3nc(C)nn3c2O)N2CCc3ccccc3C2)c1 (configuration not stated) | -7.6% | -0.7% | ? | 50.1µM* | 20µM* | 7.0%
O=C(Cn1sc2ccccc2c1=O)Nc1ccc(F)cc1 | nt | nt | -91.5* | nt | nt | nt
c1ccc(CNCc2nnc(-c3cc4ccccc4[nH]3)s2)cc1 | nt | nt | nt | nt | -18.5% | nt
CCOC(=O)Cc1csc(NC(=O)c2ccc3ncsc3c2)n1 | nt | -6.3% | 0.5 | 36.9% | -14.1% | nt
Cc1cccc(N2CCN(C(=O)c3ccc4c(c3)c(C)c(C)n4C)CC2)c1C | nt | 0.3% | nt | ? | -1.9% | nt
COc1ccc(C2CC(=O)Oc3c(C(CCN4CCCCC4)c4ccc(N(C)C)cc4)c(OC)cc(OC)c32)cc1 (configuration not stated) | nt | 22.4µM* | -7.0 | ? | 15.8µM* | -4.3%
COc1ccc2c(c1)Oc1ncn(CCN3CCOCC3)c(=N)c1C2c1ccc(OC)c(OC)c1 (configuration not stated) | nt | nt | nt | nt | -19.7% | nt
